Measurements: PubChem BioAssay (Tox21)
Several values for one entry are separate records, joined by “and”; a condition that tells them apart may be missing. Equal entries are not always repeated. Inconclusive results are not listed. A call without a number means that no potency is given here. Some structures have more than one record in an assay (separate samples or runs), and their calls can disagree. Activity calls are given as the source filed them. Calls come from the whole dose curve; as a rule, active = well fitted curve in the direction sought with a large enough effect in the repeat runs; inconclusive = weak or mixed curves; inactive = no such curve, though single readings can be large; an effect the other way counts as inactive or inconclusive.

Columns and labels:
[1] = qHTS RealTime-Glo MT Cell Viability Assay in HEK293 cells - 0 hour (AID 1224880); note: nearly all actives have a fitted effect of over 45% in size
How it was run: (§1)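 Luminescence readout at each listed time point; HEK293, 600 cells/well, RealTime-Glo MT reagent added with cells; compounds pinned (23 nL in DMSO) after 5 h at 37 C; continuous culture at 37 C.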

[2] = A CellTox Green Cytotoxicity Assay to monitor cytotoxicity in HepG2 cells - 0 hour (AID 1224882); note: nearly all actives have a fitted effect of over 35% in size
How it was run: (§2)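 HepG2, 600 cells/well premixed w/ CellTox Green; 5 h settle, 37 C/5% CO2; pintool cpd add (DMSO); 37 C, 40 h; fluorescence read at 0, 8, 16, 24, 32, 40 h.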

[3] = A CellTox Green Cytotoxicity Assay to monitor cytotoxicity in HepG2 cells - 32 hour (AID 1224883); note: nearly all actives have a fitted effect of over 50% in size
How it was run: as §2

[4] = A CellTox Green Cytotoxicity Assay to monitor cytotoxicity in HEK293 cells - 8 hour (AID 1224884); note: nearly all actives have a fitted effect of over 35% in size
How it was run: (§3)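 Read-out: fluorescence of a cell-impermeant cyanine dye staining DNA of dead cells, proportional to cytotoxicity. HEK293, 600 cells/well with reagent, compound (23 nL DMSO) added after 5 h; reads at 0, 8, 16, 24, 32, 40 h.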

[5] = qHTS RealTime-Glo MT Cell Viability Assay in HepG2 cells - 16 hour (AID 1224885); note: nearly all actives have a fitted effect of over 50% in size
How it was run: (§4)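 qHTS, HepG2, 600 cells/well, RealTime-Glo (NanoLuc + prosubstrate) added with cells; 5 h preincubation; DMSO compound addition; 37 C; luminescence at 0/8/16/24/32/40 h.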

[6] = qHTS RealTime-Glo MT Cell Viability Assay in HEK293 cells - 24 hour (AID 1224886); note: nearly all actives have a fitted effect of over 50% in size
How it was run: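 Assay medium contained NanoLuc luciferase plus cell-permeant prosubstrate, added with HEK293 cells at 600 cells/well. After 5 h at 37 C/5% CO2 compounds were added; plates stayed at 37 C for 40 h with serial luminescence reads.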

[7] = qHTS RealTime-Glo MT Cell Viability Assay in HEK293 cells - 8 hour (AID 1224887); note: nearly all actives have a fitted effect of over 50% in size
How it was run: as §1

[8] = A CellTox Green Cytotoxicity Assay to monitor cytotoxicity in HEK293 cells - 16 hour (AID 1224888); note: nearly all actives have a fitted effect of over 35% in size
How it was run: as §3

[9] = qHTS RealTime-Glo MT Cell Viability Assay in HepG2 cells - 0 hour (AID 1224889); note: nearly all actives have a fitted effect of over 50% in size
How it was run: as §4

[10] = A CellTox Green Cytotoxicity Assay to monitor cytotoxicity in HEK293 cells - 32 hour (AID 1224881); note: nearly all actives have a fitted effect of over 40% in size
How it was run: as §3
Potency is the fitted concentration of half-maximal effect.

Compound: CCCCC/C=C/C=C/C=O
- Potency [1]: inactive
- Potency [2]: inactive
- Potency [3]: 54.5 µM (active) and 54.9 µM (active)
- Potency [4]: inactive
- Potency [5]: inactive
- Potency [6]: inactive
- Potency [7]: inactive
- Potency [8]: inactive
- Potency [9]: inactive

Compound: OC[C@H]1O[C@@H]2O[C@H]3[C@H](O)[C@@H](O)[C@@H](O[C@H]4[C@H](O)[C@@H](O)[C@@H](O[C@H]5[C@H](O)[C@@H](O)[C@@H](O[C@H]6[C@H](O)[C@@H](O)[C@@H](O[C@H]7[C@H](O)[C@@H](O)[C@@H](O[C@H]8[C@H](O)[C@@H](O)[C@@H](O[C@H]1[C@H](O)[C@H]2O)O[C@@H]8CO)O[C@@H]7CO)O[C@@H]6CO)O[C@@H]5CO)O[C@@H]4CO)O[C@@H]3CO
- Potency [1]: inactive
- Potency [2]: inactive
- Potency [3]: inactive
- Potency [4]: inactive
- Potency [5]: inactive
- Potency [6]: inactive
- Potency [7]: inactive
- Potency [8]: inactive
- Potency [9]: inactive

Compound: CCCCC(CC)COP(=O)(OCC(CC)CCCC)OCC(CC)CCCC (stereo not drawn)
- Potency [1]: inactive
- Potency [2]: inactive
- Potency [3]: inactive
- Potency [4]: inactive
- Potency [5]: inactive
- Potency [6]: inactive
- Potency [7]: inactive
- Potency [8]: inactive
- Potency [9]: inactive

Compound: Cc1cccc(C(=O)O)c1
- Potency [1]: inactive
- Potency [2]: inactive
- Potency [3]: inactive
- Potency [4]: inactive
- Potency [5]: inactive
- Potency [6]: inactive
- Potency [7]: inactive
- Potency [8]: inactive
- Potency [9]: inactive

Compound: Nc1ccccc1N
- Potency [2]: 50.1 µM (active) and inactive
- Potency [3]: 50.1 µM (active)
- Potency [4]: 50.1 µM (active)
- Potency [5]: inactive
- Potency [6]: inactive
- Potency [8]: 50.1 µM (active)
- Potency [9]: inactive

Compound: COc1ccc(C(=O)CC(=O)c2ccc(C(C)(C)C)cc2)cc1
- Potency [1]: inactive
- Potency [2]: inactive and 75.6 nM (active)
- Potency [3]: inactive and 67.4 nM (active)
- Potency [4]: inactive
- Potency [5]: inactive
- Potency [6]: 29.6 µM (active) and inactive
- Potency [8]: inactive
- Potency [9]: inactive

Compound: Cn1cnc([N+](=O)[O-])c1Sc1ncnc2nc[nH]c12
- Potency [1]: inactive
- Potency [2]: inactive
- Potency [3]: 54.5 µM (active) and inactive
- Potency [4]: inactive
- Potency [5]: inactive
- Potency [7]: inactive
- Potency [8]: inactive
- Potency [9]: inactive

Compound: C=CC(C)(CCC=C(C)C)OC(C)=O (stereo not drawn)
- Potency [1]: inactive
- Potency [2]: inactive
- Potency [3]: inactive
- Potency [4]: inactive
- Potency [5]: inactive
- Potency [6]: inactive
- Potency [7]: inactive
- Potency [8]: inactive
- Potency [9]: inactive

Compound: Nc1ncn([C@@H]2O[C@H](CO)[C@@H](O)[C@H]2O)c(=O)n1
- Potency [1]: inactive
- Potency [2]: inactive
- Potency [3]: inactive
- Potency [4]: inactive
- Potency [5]: inactive
- Potency [6]: inactive
- Potency [7]: inactive
- Potency [8]: inactive
- Potency [9]: inactive

Compound: O=CCc1ccccc1
- Potency [1]: inactive
- Potency [2]: inactive
- Potency [3]: inactive
- Potency [4]: inactive
- Potency [5]: inactive
- Potency [6]: inactive
- Potency [7]: inactive
- Potency [8]: inactive
- Potency [9]: inactive

Compound: COc1c(Cl)c(Cl)c(Cl)c(Cl)c1Cl
- Potency [1]: inactive
- Potency [2]: inactive
- Potency [3]: inactive
- Potency [4]: inactive
- Potency [5]: inactive
- Potency [6]: inactive
- Potency [7]: inactive
- Potency [8]: inactive
- Potency [9]: inactive

Compound: CN1C(C(=O)Nc2ccccn2)=C(O)c2ccccc2S1(=O)=O
- Potency [1]: inactive
- Potency [2]: inactive
- Potency [3]: inactive
- Potency [4]: inactive
- Potency [5]: inactive
- Potency [6]: inactive
- Potency [7]: inactive
- Potency [8]: inactive
- Potency [9]: inactive

Compound: c1cc(-c2ccncc2)ccn1
- Potency [1]: inactive
- Potency [2]: inactive
- Potency [3]: inactive
- Potency [4]: inactive
- Potency [5]: inactive
- Potency [6]: inactive
- Potency [7]: inactive
- Potency [8]: inactive
- Potency [9]: inactive

Compound: O=P(O)(O)O
- Potency [1]: inactive
- Potency [2]: inactive
- Potency [3]: inactive
- Potency [4]: inactive
- Potency [5]: inactive
- Potency [6]: inactive
- Potency [7]: inactive
- Potency [8]: inactive
- Potency [9]: inactive

Compound: CN(C)CCC=C1c2ccccc2CCc2ccccc21
- Potency [2]: inactive
- Potency [3]: 55 µM (active) and 43.6 µM (active) and 26.8 µM (active)
- Potency [4]: inactive
- Potency [5]: inactive
- Potency [6]: inactive
- Potency [7]: inactive
- Potency [8]: inactive

Compound: CNCCCC12CCC(c3ccccc31)c1ccccc12
- Potency [2]: inactive
- Potency [3]: 34.7 µM (active) and 23.9 µM (active)
- Potency [4]: inactive
- Potency [5]: 49 µM (active)
- Potency [6]: 49 µM (active)
- Potency [7]: inactive

Compound: C#C[C@]1(O)CC[C@H]2[C@@H]3CCc4cc(OC)ccc4[C@H]3CC[C@@]21C
- Potency [1]: inactive
- Potency [2]: inactive
- Potency [3]: 23.9 µM (active)
- Potency [4]: inactive
- Potency [5]: inactive
- Potency [6]: 34.7 µM (active) and 19 µM (active)
- Potency [8]: inactive
- Potency [9]: inactive

Compound: C#C[C@]1(O)CC[C@H]2[C@@H]3CCC4=Cc5oncc5C[C@]4(C)[C@H]3CC[C@@]21C
- Potency [10]: 49 µM (active)
- Potency [2]: inactive
- Potency [3]: inactive
- Potency [4]: inactive
- Potency [8]: inactive

Compound: CCCCOCCOCCO
- Potency [1]: inactive
- Potency [2]: inactive
- Potency [3]: inactive
- Potency [4]: inactive
- Potency [5]: inactive
- Potency [6]: inactive
- Potency [7]: inactive
- Potency [8]: inactive
- Potency [9]: inactive

Compound: COc1cc([C@@H]2c3cc4c(cc3[C@H](O)[C@H]3COC(=O)[C@H]23)OCO4)cc(OC)c1OC
- Potency [1]: inactive
- Potency [2]: inactive
- Potency [3]: inactive
- Potency [4]: inactive
- Potency [5]: inactive
- Potency [7]: inactive
- Potency [8]: inactive
- Potency [9]: inactive

Compound: O=C1OC2(c3cc(Br)c(O)c(Br)c3Oc3c2cc(Br)c(O)c3Br)c2c(Cl)c(Cl)c(Cl)c(Cl)c21
- Potency [10]: 4.91 µM (active) and 26.5 µM (active)
- Potency [2]: 39 µM (active) and 26.5 µM (active)
- Potency [3]: 3.1 µM (active) and 23.6 µM (active)
- Potency [4]: 3.9 µM (active) and 23.6 µM (active)
- Potency [5]: inactive
- Potency [6]: inactive
- Potency [7]: inactive
- Potency [8]: 2.76 µM (active) and 23.6 µM (active)
- Potency [9]: 55 µM (active)

Compound: O=C(Nc1ccc(Cl)cc1)Nc1ccc(Cl)c(Cl)c1
- Potency [1]: inactive
- Potency [2]: inactive
- Potency [3]: inactive
- Potency [4]: inactive
- Potency [5]: inactive
- Potency [7]: inactive
- Potency [8]: inactive
- Potency [9]: inactive

Compound: COC(=O)C1=C(C)NC(C)=C(C(=O)OCCN(C)Cc2ccccc2)C1c1cccc([N+](=O)[O-])c1 (stereo not drawn)
- Potency [1]: 5.46 µM (active) and 6.01 µM (active)
- Potency [2]: inactive
- Potency [3]: 48.7 µM (active) and inactive
- Potency [4]: inactive
- Potency [5]: 24.4 µM (active) and 10.7 µM (active)
- Potency [6]: 21.7 µM (active) and 19 µM (active)
- Potency [7]: 24.4 µM (active) and 19 µM (active)
- Potency [8]: inactive
- Potency [9]: 6.13 µM (active) and 3.38 µM (active)

Compound: CC(C)OC(=O)C(C)(C)Oc1ccc(C(=O)c2ccc(Cl)cc2)cc1
- Potency [1]: inactive
- Potency [2]: inactive
- Potency [3]: inactive
- Potency [4]: inactive
- Potency [5]: inactive
- Potency [6]: 19.5 µM (active) and 10.7 µM (active)
- Potency [7]: 24.5 µM (active) and 16.9 µM (active)
- Potency [8]: inactive
- Potency [9]: inactive

Compound: COc1cccc2c1C(=O)c1c(O)c3c(c(O)c1C2=O)C[C@@](O)(C(=O)CO)C[C@@H]3O[C@H]1C[C@H](N)[C@H](O)[C@H](C)O1
- Potency [1]: inactive
- Potency [2]: inactive
- Potency [3]: inactive and 21.3 µM (active)
- Potency [5]: inactive
- Potency [6]: 155 nM (active) and 301 nM (active)
- Potency [7]: inactive
- Potency [8]: inactive
- Potency [9]: inactive
